PubChem BioAssay (NCATS)
Inconclusive results are not listed. Unmarked numbers belong to inactive results. Calls of active or inactive are those of the source. Calls come from the whole dose curve; as a rule, active = well fitted cell-killing curve with a large enough effect; inconclusive = small, poorly fitted or top-dose-only effect; inactive = flat fitted curve, though single readings scatter.

Assay: qHTS of pediatric cancer cell lines to identify multiple opportunities for drug repurposing: Primary screen for TC32 cells (AID 1347089); note: nearly all actives have a fitted effect of over 60% in size
Conditions: TC32 Ewing sarcoma viability, CellTiter-Glo luminescence, 48 h; series mostly up to 45.8 µM; activity change, negative = cytotoxic: at the top concentration
In short: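 TC32 cells, 500-1,000/well in growth medium, compound-treated 48 h at 37 °C; viability from CellTiter-Glo luminescence. Primary screen: MIPE 11-point (0.78 nM–46 µM final), NPC 8-point (0.59 nM–46 µM final); confirmatory at 11-point dilutions.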
% is set by controls: 0 for no effect and ±100 for the full control effect; potency is the fitted concentration of half-maximal effect.

SMILES | Potency | activity change, negative = cytotoxic [%]
CCC[C@H](Nc1nc(-c2ccc(NC(=O)NCC)c(OC)c2)ncc1C)c1cccnc1 | 93 nM (active) | 
O[C@@H](COc1cccc2ncccc12)CN1CCN(C2c3ccccc3[C@@H]3[C@H](c4ccccc42)C3(F)F)CC1 (stereo partly specified) |  | -24.1
O=c1[nH]c(=O)n([C@H]2C[C@@H](O)[C@@H](CO)O2)cc1C(F)(F)F | 7390 nM (active) | 
COc1cc2c(cc1Cc1cccc(Cl)c1F)c(=O)c(C(=O)O)cn2[C@H](CO)C(C)C |  | -5.26
Cn1cnc(-c2cc3nccc(Oc4ccc(NC(=S)NC(=O)Cc5ccccc5)cc4F)c3s2)c1 |  | 0.904
CN1CC(=O)N2C(Cc3c([nH]c4ccccc34)[C@H]2c2ccc3c(c2)OCO3)C1=O (stereo partly specified) |  | 8.27
NC(=O)c1nnn(Cc2cc(Cl)c(C(=O)c3ccc(Cl)cc3)c(Cl)c2)c1N |  | -5.66
Nc1nc(Cl)nc2c1ncn2[C@@H]1O[C@H](CO)[C@@H](O)[C@H]1F | 23.4 nM (active) | 
CC[C@@H]([C@H](C)O)n1ncn(-c2ccc(N3CCN(c4ccc(OCC5CO[C@@](Cn6cncn6)(c6ccc(F)cc6F)C5)cc4)CC3)cc2)c1=O (stereo partly specified) |  | -4.12
COc1ccc(Cn2ccc3ccc(C(=O)NO)cc32)cc1 |  | 2.86
CCC(=O)OCC(=O)[C@@]1(OC(=O)CC)[C@@H](C)C[C@@H]2[C@H]3CCC4=CC(=O)C=C[C@]4(C)[C@@]3(F)[C@@H](O)C[C@@]21C |  | 4.62
O=C(c1ccc(C=Cc2n[nH]c3ccccc23)cc1)N1CCNCC1 | 4660 nM (active) | 
CO[C@H]1/C=C\O[C@@]2(C)Oc3c(C)c(O)c4c(O)c(c(C=NN5CCN(C6CCCC6)CC5)c(O)c4c3C2=O)NC(=O)C(C)=CC=C[C@H](C)[C@H](O)[C@@H](C)[C@@H](O)[C@@H](C)[C@H](OC(C)=O)[C@H]1C | 523 nM (active) | 
Cc1ccc(NC(=O)c2cccc(N(C)C)c2)cc1NC(=O)c1ccc(O)cc1 | 13100 nM (active) | 
C[C@@H](O[C@H]1OCCN(Cc2n[nH]c(=O)[nH]2)[C@@H]1c1ccc(F)cc1)c1cc(C(F)(F)F)cc(C(F)(F)F)c1 |  | 2.66
O=C(O)C1=NC(C(=O)O)CC(C=CN2c3cc(O)c(OC4OC(CO)C(O)C(O)C4O)cc3CC2C(=O)O)=C1 (stereo unspecified) |  | 6.29
C#CCN(C)CC1=Cc2ccccc2Oc2ccccc21 |  | -24.7
O=C1CCCC(=O)C1C(=O)c1ccc(C(F)(F)F)cc1[N+](=O)[O-] |  | 3.45

SMILES | Potency | activity change, negative = cytotoxic [%]
CCOC(=O)c1c(CSc2ccccc2)n(C)c2cc(Br)c(O)c(CN(C)C)c12 |  | 2.9
O=C(Nc1cccc(C(F)(F)F)c1)Nc1cc(S(=O)(=O)NC2CC2)ccc1-c1ccsc1 |  | 4.54
CCOC(=O)[C@@H](N)CCC(=O)N[C@@H](CSCc1ccccc1)C(=O)N[C@@H](C(=O)OCC)c1ccccc1 |  | 0
CCC(C)SSc1ncc[nH]1 (stereo unspecified) |  | 8.81
CCCCc1ccc(NS(=O)(=O)c2ccc(C)c(C(=O)N3CCN(c4cccc(C)c4C)CC3)c2)cc1 |  | 9.3
Clc1ccc(COC(Cn2ccnc2)c2ccc(Cl)cc2Cl)c(Cl)c1 (stereo unspecified) |  | -7.18
Cc1cn([C@@H]2C[C@@H](O)[C@H](CO)O2)c(=O)[nH]c1=O |  | -19.3
Cc1cc(OCCCS(C)(=O)=O)cc(C)c1-c1cccc(COc2ccc3c(c2)OC[C@H]3CC(=O)O)c1 |  | -11.9
CCCCCCCCCCCCCC(=O)N[C@H](CO)[C@H](O)c1ccc([N+](=O)[O-])cc1 |  | -2.8
Cc1ccc(NC(=O)c2ccc(CN3CCN(C)CC3)cc2)cc1Nc1nc(-c2cccnc2)cs1 |  | 1.13
CCN1CCC(n2cc(CNc3cc(Cl)c4ncc(C#N)c(Nc5ccc(F)c(Cl)c5)c4c3)nn2)CC1 |  | -2.78
CC(C)(O)CC(=O)NCCn1ccc2ncnc(Nc3ccc(Oc4cccc(C(F)(F)F)c4)c(Cl)c3)c21 |  | 15.8
CN[C@@H]1CN(c2ccc3c(=O)c(C(=O)O)cn(-c4nccs4)c3n2)C[C@@H]1OC | 12800 nM (active) | 
CC[C@H](CC#N)OC(=O)N[C@@H](C)c1cccc(NC(=O)Nc2ccc(-c3cnco3)c(OC)c2)c1 | 1040 nM (active) | 
CC(=O)Nc1cccc(-n2c(=O)n(C3CC3)c(=O)c3c(Nc4ccc(I)cc4F)n(C)c(=O)c(C)c32)c1 |  | 2.74
O=C(Nc1ncc(SCCN2CCCC2)s1)[C@]1(c2ccc(S(=O)(=O)C3CC3)cc2)C[C@@H]1C1CCCCC1 |  | -17.1
CNc1nc(-c2ccc3c(N)n[nH]c3c2)cc(N2C[C@@H](C(=O)NC3CCCCC3)CC[C@@H]2C)n1 |  | -17.1
COC1CCC(C(=O)c2ccc3nc4c(cc3c2)CCCO4)CC1 (stereo unspecified) |  | -0.786
